Screen size: about 1,500 compounds; about 920 (61%) were called active. The set was probably picked from earlier hits. The list shows a part of the results. Measured potencies and affinities stand elsewhere. A number with no mark means an inactive call. No rule for the calls is given here.
Assay: Vero 76 cell cytotoxicity, dose response, cytotoxicity control for VEEV inhibitor project (AID 588719)
Details: Vero 76 cells viability, cytotoxicity counter-screen; series mostly up to 25 µM; viability: at the top concentration
In the case of `CC[C@@H](C)[C@H](NC(=O)OC(C)(C)C)c1nnc(S(=O)(=O)Cc2cc(C)ccc2C)o1`, the “viability” value is reported as 78.4%. In the case of `CC(=O)Nc1nnc(SCC(=O)c2ccc3c(c2)Cc2ccccc2-3)s1`, the “viability” value is reported as 83.6%. For `CCC(=O)Nc1nnc(SCC(=O)c2ccc3c(c2)Cc2ccccc2-3)s1`, the “viability” value was 88.4%. With `CCOC(=O)c1c[nH]n2c(=O)cc(C)nc12` the “viability” value was 99.5%. For `Cc1cc(C)n(-c2nc(N(c3ccccc3)c3ccccc3)nc(-n3nc(C)cc3C)n2)n1`, the “viability” value was 89.2%. With `O=C(CCS(=O)(=O)c1ccccc1)Nc1nnc(C(F)(F)F)s1` the “viability” value was 80.7%. In the case of `Cc1ccc(CSCC(=O)Nc2ccccc2C(=O)O)cc1`, the “viability” value is reported as 71.7%. For `C/C=C/c1cc(CN2CCN(c3ccccc3)CC2)c(O)c(OC)c1`, the “viability” value was 85.8%. For `CC(C)CCn1nnnc1CN1CCN(c2ccccc2)CC1`, the “viability” value was 103%. In the case of `CC(=O)OCC1CC(COC(C)=O)C(COC(C)=O)CC1COC(C)=O` (configuration not stated), the “viability” value is reported as 93.2%. With `S=c1[nH]nc(-c2cccc(Cl)c2)n1/N=C/c1ccc(-c2ccccc2Br)o1` the “viability” value was 95.2%. With `CCN1CCC(CNCc2cn(-c3ccc(OC)cc3)nc2-c2ccccc2Cl)C1` (configuration not stated) the “viability” value was 97.9%. In the case of `Nc1ncnc(N2CCOCC2)n1`, the “viability” value is reported as 94.5%. In the case of `O=C(COC(=O)c1ccc(O)cc1O)Nc1ccc2ccccc2c1`, the “viability” value is reported as 93%. For `CCOC(=O)C1(CCC(=O)OCc2ccccc2)CCCCC1=O` (configuration not stated), the “viability” value was 97.2%. For `CCC(CC)N1CCN(Cc2nc3ccc([N+](=O)[O-])cc3c(=O)n2-c2ccccc2F)CC1`, the “viability” value was 77%. For `OCCCNc1cc(-c2ccccc2)nc2cc(-c3ccc(F)cc3)nn12`, the “viability” value was 73.2%. In the case of `Cc1ccc(C)c(C2=NNC(=O)CC2)c1`, the “viability” value is reported as 93.6%. In the case of `Cc1cccc(C(=O)OCC(=O)N2CCN(C(=O)c3ccco3)CC2)c1O`, the “viability” value is reported as 96.5%. With `COc1cc2nc(N3CCNCC3)nc(N)c2cc1OC` the “viability” value was 76.1%. In the case of `CC(C)Oc1ccc(C(=O)CCN2CCOCC2)cc1`, the “viability” value is reported as 92.7%. For `COc1ccc(C(C)=NOC(=O)c2c(-c3ccccc3Cl)noc2C)cc1CN1CCOCC1`, the “viability” value was 87.8%. For `OCC[n+]1c2ccccc2nc2ccc(N3CCOCC3)cc21`, the “viability” value was 97.1%. With `Cc1c(C(O)CN2CCN(Cc3ccc4c(c3)OCO4)CC2)c2ccccc2n1C` (configuration not stated) the “viability” value was 87.2%. In the case of `Brc1ccc2[nH]c3c(c2c1)CCC3`, the “viability” value is reported as 83.3%. With `Cc1onc(-c2ccccc2)c1C(=O)NCc1ccc(F)cc1` the “viability” value was 85.7%. For `Cc1ccc(C)c(CN2CCC(CNC(=O)Nc3ccc(Br)cc3F)CC2)c1`, the “viability” value was 80.7%. With `O=C1c2cc([N+](=O)[O-])cc3cc([N+](=O)[O-])cc(c23)C(=O)N1c1ccccn1` the “viability” value was 80.2%. For `CC(C)Cc1ccc(CN2CCCC(NC(=O)c3cccc(-n4cnnc4)c3)C2)cc1` (configuration not stated), the “viability” value was 77.4%. For `Nc1nc(C2CC2)c(Sc2sc(N)nc2C2CC2)s1`, the “viability” value was 79.2%. With `COc1ccc(C[C@H]2CN3C(=NC[C@H]3C)N2CCNC(=O)CCC2CCCCC2)cc1` the “viability” value was 93.6%. For `O[C@H]1C[C@H](c2ccc(Cl)cc2)N(CC2CCCCC2)C[C@@H]1n1cc(-c2ccc(F)cc2)nn1`, the “viability” value was 168%. For `Cc1ccc(NC(=S)NNC(=S)Nc2cccc(C(F)(F)F)c2)cc1`, the “viability” value was 88.9%. In the case of `CC(C)(C)c1ccc(C(=O)NC(=S)Nc2sc3c(c2C#N)CCC3)cc1`, the “viability” value is reported as 76.9%. For `CCOC(=O)C1=C(NC(=S)NC(=O)c2ccccc2)c2ccccc2CC1(C)C`, the “viability” value was 82.3%. With `Cc1sc(NC(=S)NC(=O)c2ccc(C(C)(C)C)cc2)c(C#N)c1C` the “viability” value was 71.1%. In the case of `ClCCn1cnc2c(SCc3ccccc3Cl)ncnc21`, the “viability” value is reported as 60.7%. With `Cc1cccc2sc(N(CCCN(C)C)C(=O)c3ccc4ncsc4c3)nc12` the “viability” value was 76.9%. With `CC1SCC(NC(=O)c2ccc(Cl)cc2)CS1` (configuration not stated) the “viability” value was 101%. In the case of `Cc1cccc2c1NC1(CCCC1)CC2C` (configuration not stated), the “viability” value is reported as 90.3%. For `C/C(CCC12CC3CC(CC(C3)C1)C2)=N\NC(N)=S`, the “viability” value was 86.5%. In the case of `CC(=O)NNc1cc(C)nc(N)n1`, the “viability” value is reported as 90.7%. With `Cc1ccc(Cc2c(-c3ccc(C)cc3)nc3c4ccccc4ccn23)cc1` the “viability” value was 96.1%. With `COCCn1c(SC(C)C(=O)Nc2ncc(Cl)cc2Cl)nc2ccccc21` (configuration not stated) the “viability” value was 91.7%. In the case of `Cc1cc(SC(C)C(=O)Nc2ncc(Cl)cc2Cl)nc2ccccc12` (configuration not stated), the “viability” value is reported as 79.2%. In the case of `O=C(CCCCN1CCCCC1)c1ccc2c(c1)Cc1ccccc1-2`, the “viability” value is reported as 76.1%. For `CCOC(=O)c1ccc(NC(=S)N(CCN(C)C)Cc2cccs2)cc1`, the “viability” value was 74.1%. With `CCc1ccccc1Nc1nc(N)nc(COC(=O)c2cccn2C)n1` the “viability” value was 82.6%. For `COc1ccc(Nc2ccccc2N)cc1`, the “viability” value was 78.8%. In the case of `COc1ccc(OC)c(Nc2nc(NCCC(C)C)nc(N)c2[N+](=O)[O-])c1`, the “viability” value is reported as 80%. With `CCc1ccccc1Nc1nc(N)nc(COC(=O)CCC(=O)c2ccc(F)cc2)n1` the “viability” value was 88.4%. With `CCOC(=O)c1c(S(=O)(=O)N2CCC(C)CC2)c(C)n(C)c1C` the “viability” value was 100%.

Source: PubChem BioAssay AID588719 (Southern Research Specialized Biocontainment Screening …, 2011)
